Usually inhibition stands for how much of the control response was suppressed.

Assay [1] relates to TRPC4 beta (transient receptor potential cation channel C4), mouse. As to the kind of experiment: activators of mouse TRPC4 channel, confirmation, cell-based, Fluo4 calcium, HEK293 TRPC4beta/mu-opioid, duplicates, 10 µM (AID 2426;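 active = fluorescence ratio normalized to control raised more than 50% in primary screen plus both repeat runs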). The conditions noted are these: Fluo4 calcium fluorescence, at 10 µM; active compounds read high.
Assay [2] concerns transient receptor potential cation channel C4 beta (TRPC4), mouse. The assay can be described thus: activators of mouse TRPC4 channel, confirmation, cell-based, second round, Fluo4, HEK293 TRPC4beta/mu-opioid, 1 µM (AID 2461;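 active = primary screen active and over 50% activation in each of two duplicate runs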). The conditions noted are these: Fluo4 calcium fluorescence, at 1 µM; active compounds read high.
Assay [3] has as its system TRPC4 (transient receptor potential cation channel C4 beta), mouse. The assay can be described thus: positive allosteric modulators of mouse TRPC4, confirmation, cell-based, second round, Fluo-4, HEK293 TRPC4beta/mu-opioid, 1 µM (AID 2554;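 active = primary screen hit whose fluorescence ratio, in both repeats, exceeds the weak agonist control mean by 3 SD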). Particulars: DAMGO EC20, Fluo-4 calcium flux, at 1 µM; active compounds read high. Background: Calcium assays in cells follow changes in intracellular calcium, usually with a dye or a luminescent sensor.

Assay [4] deals with TRPC4 beta (transient receptor potential cation channel C4), mouse. As to the kind of experiment: positive allosteric modulators of mouse TRPC4, confirmation, cell-based, Fluo-4, HEK293 TRPC4beta/mu-opioid (AID 2555;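 active = primary screen hit whose calcium fluorescence ratio, in both repeats, exceeds the weak agonist control mean by 3 SD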). The conditions noted are these: DAMGO EC20, Fluo-4 calcium flux, at 10 µM; active compounds read high.
For assay [5], the target named is Short transient receptor potential channel 4 (Mus musculus) (UniProt Q9QUQ5). The assay can be described thus: inhibitors of mouse TRPC4 channel, confirmation, cell-based, Fluo4, HEK293 TRPC4beta/mu-opioid (AID 2636). Particulars: DAMGO, Fluo4 calcium flux, at 10 µM; active compounds read high.
The target is the same in assay [6]. The assay can be described thus: inhibitors of mouse TRPC4 channel, confirmation, cell-based, second round, Fluo4, HEK293 TRPC4beta/mu-opioid, 1 µM (AID 2637;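 active = calcium signal ratio cut to more than 3 SD under the fully stimulated control mean yet still positive, in both repeats and the primary screen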;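 as to inhibition: percent of integrated ratio relative to wells lacking test compound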). Particulars: Fluo4 calcium flux, DAMGO, at 1 µM; active compounds read high.
Assay [7] has the same target. The assay can be described thus: mouse TRPC4 channel activators, dose response, cell-based, HEK293 TRPC4/mu-opioid, Fluo-4 calcium (AID 434937;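 active = primary screen activator hit with a dose response curve and TRPC4 channel activation at any tested dose; inactive = no activation, no dose response, or not a primary hit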).
The target is the same in assay [8]. As to the kind of experiment: TRPC4 positive allosteric modulators, dose response, cell-based, HEK293 TRPC4/mu-opioid, Fluo-4 calcium, EC20 DAMGO (AID 434941;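 active = earlier screen potentiator hit that boosts the TRPC4 ion channel at some dose, with a dose response; inactive = no potentiation, no dose response, or not a prior hit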;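 also: calcium entry triggered by an EC20 dose of DAMGO at the co-expressed mu-opioid receptor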).
Assay [9] deals with Short transient receptor potential channel 6 (Mus musculus) (UniProt Q61143). As to the kind of experiment: inhibition of mouse TRPC6 channel, confirmation, selectivity assay for TRPC4 inhibitor project, cell-based, HEK293, membrane potential dye, duplicate (AID 434948;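 active = active in primary screen and both duplicates, each dropping signal beyond three positive-control SD with fluorescence still positive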). The conditions noted are these: HEK293 TRPC6, membrane potential dye fluorescence, at 10 µM, stimulated with maximal-effect acetylcholine; active compounds read high.

Assay [10] has the same target. As to the kind of experiment: activation of mouse TRPC6 channel, confirmation, selectivity assay for TRPC4 activator project, cell-based, HEK293, membrane potential dye, duplicate (AID 434950;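 active = membrane potential signal rise above negative control mean plus 3 SD in both duplicates, also active in the earlier TRPC4 screen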). The conditions noted are these: HEK293 TRPC6, membrane potential fluorescence, at 10 µM; active compounds read high.
The target is the same in assay [11]. As to the kind of experiment: TRPC6 potentiation by TRPC4 potentiator hits, confirmation, selectivity assay for TRPC4 potentiator project, HEK293 cells, membrane potential dye, duplicate (AID 434952;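 active = compound raising the membrane signal above positive-control mean plus 3 SD in both repeats, and a primary screen hit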). Particulars: HEK293 TRPC6, membrane potential dye fluorescence, at 10 µM, maximal acetylcholine added after compound; active compounds read high.
Assay [12] has as its target Short transient receptor potential channel 4 (Mus musculus) (UniProt Q9QUQ5). The assay can be described thus: calcium flux activators in TRPC4/5HT1a cells, counter-screen for TRPC4 activator project, cell-based, second counter screen, HEK293 TRPC4/5HT1a, Fluo-4 (AID 434977;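 active = calcium signal rise above buffer-control mean plus 5 SD in both duplicates, and also a hit in the primary screen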). Particulars: Fluo-4 calcium flux, at 10 µM; active compounds read high.
The nature of assay [13]: calcium flux inhibitors in TRPC4/5HT1a cells, confirmation, counter-screen for TRPC4 inhibitor project, cell-based, second counter screen, HEK293 TRPC4/5HT1a, Fluo-4 (AID 434978;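 active = primary screen active whose calcium signal fell more than 3 SD beyond the full-serotonin control mean in both duplicate plates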;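 as to outcome: serotonin given first at submaximal then at maximal dose after compound preincubation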). Particulars: Fluo-4 calcium flux, at 10 µM, serotonin added to trigger calcium flux; active compounds read high.
Assay [14] has as its system TRPC4 (mouse), co-expressed with 5HT1a in HEK293. As to the kind of experiment: calcium flux potentiators in TRPC4/5HT1a cells, confirmation, counter-screen for TRPC4 potentiator project, cell-based, second counter screen, HEK293 TRPC4/5HT1a, Fluo-4 (AID 434979;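 active = signal rise over 3 SD above mean of control wells given weak agonist, in both repeats and first screen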). The conditions noted are these: Fluo-4 calcium flux, at 10 µM, serotonin added at its EC20 dose; active compounds read high.

A short description of assay [15]: calcium flux activation in mu-opioid HEK293 cells, confirmation, counter-screen for TRPC4 activator project, cell-based, HEK293 mu-opioid receptor line (AID 449723;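 active = hit in primary screen, with calcium signal over 5 SD above buffer well mean in both duplicates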;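 also: counter screen cells carry the mu-opioid receptor alone and lack TRPC4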). The conditions noted are these: Fluo-4 calcium fluorescence, at 10 µM; active compounds read high.
Assay [16] is described as follows: calcium flux enhancement in mu-opioid HEK293 cells, confirmation, counter-screen for TRPC4 allosteric potentiator project, cell-based, HEK293 mu-opioid receptor line (AID 449724;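 active = calcium signal rise more than 3 SD above the low-dose agonist control mean, in both duplicate plates and the primary screen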;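 also: HEK293 cells carrying mu-opioid receptor only with no TRPC4 channel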). Particulars: Fluo-4 calcium flux, at 10 µM, compound added before EC20 DAMGO stimulus; active compounds read high.
Assay [17] can be described thus: thallium flux activation in parental CHO cells, counter-screen for KCNQ1 potentiator project (AID 493006;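 active = duplicate-averaged activation above buffer control mean plus 5 SD of those controls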). The conditions noted are these: parental CHO-K1 cells, FluxOR thallium flux, at 10 µM; active compounds read high. On the technique in general: Counterscreens check selectivity or assay interference.
Assay [18] concerns the target Potassium voltage-gated channel subfamily KQT member 1 (Homo sapiens) (UniProt P51787). As to the kind of experiment: KCNQ1 potassium channel potentiators, confirmation, FluxOR thallium flux, CHO cells, duplicates (AID 493007;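 active = potentiation averaged over duplicate wells exceeding buffer-only control mean by more than 3 SD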;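 as to outcome: cells depolarized by a potassium plus thallium sulfate stimulus after compound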;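 as to potentiation: 0% = buffer-only wells and 100% = R-L3 activator control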). Particulars: KCNQ1 cell line, FluxOR thallium flux fluorescence, at 10 µM; active compounds read high, % of reference activator effect, buffer zero.

Assay [19] concerns the target Potassium voltage-gated channel subfamily KQT member 2 (Rattus norvegicus) (UniProt O88943). As to the kind of experiment: rat KCNQ2 channel potentiation, selectivity assay for KCNQ1 potentiator project, KCNQ2-CHO-K1 cells (AID 493009;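 active = mean duplicate potentiation above the buffer control mean plus 5 SD of buffer wells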;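 also: assay conditions were tuned for KCNQ1 rather than KCNQ2 modulators; signal is max minus min fluorescence divided by baseline after thallium stimulus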). Particulars: FluxOR thallium flux fluorescence, at 10 µM; active compounds read high, scaled: buffer 0, activator control 100.
In assay [20] the target is Short transient receptor potential channel 4 (Mus musculus) (UniProt Q9QUQ5). As to the kind of experiment: mouse TRPC4 channel inhibitors, dose response, cell-based, HEK293 TRPC4/mu-opioid, Fluo-4 calcium (AID 434942;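 active = primary screen inhibitor hit that blocks the TRPC4 channel at some tested dose, yielding a dose curve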).

For some of these results: Results with a measured potency or affinity are listed apart. The source made the active and inactive calls.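 The calls were made as follows, unless noted: active = calcium signal cut by more than 3 SD below the full-agonist control yet still positive, in both repeats and the earlier primary screen; inactive = the rest.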

Chain of Short transient receptor potential channel 4 (Mus musculus) (Q9QUQ5 whole entry, looked up): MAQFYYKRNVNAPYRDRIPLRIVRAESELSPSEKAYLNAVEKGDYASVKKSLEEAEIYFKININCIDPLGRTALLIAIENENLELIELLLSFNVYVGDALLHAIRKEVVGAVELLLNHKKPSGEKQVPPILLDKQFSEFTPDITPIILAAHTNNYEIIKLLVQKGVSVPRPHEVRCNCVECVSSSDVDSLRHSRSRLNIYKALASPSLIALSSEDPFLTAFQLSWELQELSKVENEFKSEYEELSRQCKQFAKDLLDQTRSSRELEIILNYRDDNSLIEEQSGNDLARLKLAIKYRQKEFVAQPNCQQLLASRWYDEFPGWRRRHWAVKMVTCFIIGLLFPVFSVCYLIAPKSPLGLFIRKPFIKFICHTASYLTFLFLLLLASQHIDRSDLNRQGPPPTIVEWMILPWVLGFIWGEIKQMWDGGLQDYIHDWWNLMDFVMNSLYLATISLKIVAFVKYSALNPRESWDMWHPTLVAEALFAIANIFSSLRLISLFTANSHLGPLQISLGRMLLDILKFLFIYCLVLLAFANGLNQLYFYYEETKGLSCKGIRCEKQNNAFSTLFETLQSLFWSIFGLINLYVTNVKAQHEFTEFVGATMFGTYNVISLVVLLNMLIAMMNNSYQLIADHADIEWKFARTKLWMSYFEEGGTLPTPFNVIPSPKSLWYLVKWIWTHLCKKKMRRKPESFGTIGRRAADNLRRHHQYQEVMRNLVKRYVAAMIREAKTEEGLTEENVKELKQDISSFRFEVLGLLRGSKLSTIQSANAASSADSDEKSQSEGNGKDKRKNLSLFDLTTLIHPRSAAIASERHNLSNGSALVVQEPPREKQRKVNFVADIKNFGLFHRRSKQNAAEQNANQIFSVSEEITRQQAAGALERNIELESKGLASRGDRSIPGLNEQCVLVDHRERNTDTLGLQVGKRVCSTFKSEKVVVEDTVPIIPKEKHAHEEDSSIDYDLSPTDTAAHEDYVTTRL
Chain of Potassium voltage-gated channel subfamily KQT member 2 (Rattus norvegicus) (O88943 whole entry, looked up): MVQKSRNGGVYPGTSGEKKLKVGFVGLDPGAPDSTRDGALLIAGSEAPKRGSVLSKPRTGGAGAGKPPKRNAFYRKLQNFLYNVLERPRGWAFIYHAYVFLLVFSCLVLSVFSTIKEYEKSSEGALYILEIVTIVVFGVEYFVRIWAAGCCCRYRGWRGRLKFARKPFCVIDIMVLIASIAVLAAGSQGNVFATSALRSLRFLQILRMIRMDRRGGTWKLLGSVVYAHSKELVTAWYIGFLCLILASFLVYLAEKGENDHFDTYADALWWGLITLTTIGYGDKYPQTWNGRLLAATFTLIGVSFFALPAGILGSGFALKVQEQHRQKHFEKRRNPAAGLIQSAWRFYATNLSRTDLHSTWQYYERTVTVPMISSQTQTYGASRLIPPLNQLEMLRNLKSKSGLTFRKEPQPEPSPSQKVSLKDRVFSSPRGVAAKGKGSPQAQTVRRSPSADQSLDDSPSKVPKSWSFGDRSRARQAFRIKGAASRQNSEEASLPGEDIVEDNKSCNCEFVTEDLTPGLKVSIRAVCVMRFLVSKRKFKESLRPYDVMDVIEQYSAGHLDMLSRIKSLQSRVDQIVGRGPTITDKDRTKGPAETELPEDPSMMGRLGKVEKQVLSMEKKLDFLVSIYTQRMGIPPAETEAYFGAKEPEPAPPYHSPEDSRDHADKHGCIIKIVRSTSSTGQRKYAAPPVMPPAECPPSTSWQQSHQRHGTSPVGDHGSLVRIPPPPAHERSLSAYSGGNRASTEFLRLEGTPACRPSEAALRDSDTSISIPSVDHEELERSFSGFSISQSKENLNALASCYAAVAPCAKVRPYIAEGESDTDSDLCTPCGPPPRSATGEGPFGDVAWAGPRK
Chain of Potassium voltage-gated channel subfamily KQT member 1 (Homo sapiens) (P51787 whole entry, looked up): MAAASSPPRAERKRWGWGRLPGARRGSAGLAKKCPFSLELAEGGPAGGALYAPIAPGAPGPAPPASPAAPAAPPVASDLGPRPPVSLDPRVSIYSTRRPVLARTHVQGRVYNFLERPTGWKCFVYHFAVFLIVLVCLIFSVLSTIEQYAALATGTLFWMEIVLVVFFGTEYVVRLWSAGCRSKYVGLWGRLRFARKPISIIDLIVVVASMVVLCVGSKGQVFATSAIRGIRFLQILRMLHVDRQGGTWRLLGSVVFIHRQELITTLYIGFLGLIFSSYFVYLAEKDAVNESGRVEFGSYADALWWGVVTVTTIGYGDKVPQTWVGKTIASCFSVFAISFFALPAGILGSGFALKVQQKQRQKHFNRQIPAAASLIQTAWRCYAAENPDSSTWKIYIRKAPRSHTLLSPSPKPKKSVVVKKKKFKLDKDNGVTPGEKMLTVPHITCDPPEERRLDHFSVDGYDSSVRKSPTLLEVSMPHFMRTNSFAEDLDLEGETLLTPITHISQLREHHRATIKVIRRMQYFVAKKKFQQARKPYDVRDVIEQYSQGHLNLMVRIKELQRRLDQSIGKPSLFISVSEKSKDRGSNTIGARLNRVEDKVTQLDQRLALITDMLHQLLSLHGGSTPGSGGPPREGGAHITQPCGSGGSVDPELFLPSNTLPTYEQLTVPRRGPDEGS
Chain of Short transient receptor potential channel 6 (Mus musculus) (Q61143 whole entry, looked up): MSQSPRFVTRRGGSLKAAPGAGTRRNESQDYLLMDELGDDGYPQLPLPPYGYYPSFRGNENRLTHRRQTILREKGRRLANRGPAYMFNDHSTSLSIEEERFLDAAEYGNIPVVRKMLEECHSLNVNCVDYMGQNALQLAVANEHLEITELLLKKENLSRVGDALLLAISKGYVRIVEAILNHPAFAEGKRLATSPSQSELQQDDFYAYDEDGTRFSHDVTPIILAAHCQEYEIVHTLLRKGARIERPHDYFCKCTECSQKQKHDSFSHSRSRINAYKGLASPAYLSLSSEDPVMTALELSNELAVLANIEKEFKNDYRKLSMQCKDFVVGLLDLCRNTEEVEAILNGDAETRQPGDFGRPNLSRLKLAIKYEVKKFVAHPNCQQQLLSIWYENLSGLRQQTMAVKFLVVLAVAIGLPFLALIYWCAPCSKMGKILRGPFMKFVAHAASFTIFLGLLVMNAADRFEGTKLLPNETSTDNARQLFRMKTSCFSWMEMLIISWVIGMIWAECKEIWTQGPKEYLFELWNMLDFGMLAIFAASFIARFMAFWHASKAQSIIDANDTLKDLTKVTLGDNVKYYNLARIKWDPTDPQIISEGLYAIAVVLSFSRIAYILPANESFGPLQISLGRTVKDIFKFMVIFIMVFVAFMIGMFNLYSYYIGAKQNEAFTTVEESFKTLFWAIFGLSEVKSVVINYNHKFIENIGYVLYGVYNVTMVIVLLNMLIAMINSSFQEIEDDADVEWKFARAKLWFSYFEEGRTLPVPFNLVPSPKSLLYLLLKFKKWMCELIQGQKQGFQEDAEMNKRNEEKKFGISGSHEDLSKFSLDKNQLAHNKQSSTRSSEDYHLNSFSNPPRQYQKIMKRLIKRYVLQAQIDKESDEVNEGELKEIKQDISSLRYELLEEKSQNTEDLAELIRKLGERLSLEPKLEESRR

Take `Cc1nc2c3cc(Cl)ccc3n(CCN3CCCCC3)c2s1`: the outcome in assay [1], in assay [2], in [3], in [4], in [6] and in assay [7] was inactive. The outcome in assay [8], in assay [10], in assay [11], in assay [12], in assay [14] and in assay [15] was inactive. Moreover, the result in assay [16], in assay [17], in assay [18] and in assay [19] was inactive. The inhibition in [5] was 72% (active); in assay [9], 39.5% (active); in [13] it was 28.7% (active).

For `CC(=O)C1=C(S(=O)(=O)c2ccc(C)cc2)CS(=O)(=O)C1`, the outcome in assay [1], in [2], in assay [3], in assay [4], in assay [7] and in assay [8] was inactive. Further, the compound was called inactive in assay [9], in [10], in [11], in assay [12], in assay [14] and in assay [15]. The outcome in assay [16], in [17] and in assay [18] was inactive. The figures for the inhibition in [5], in assay [6] and in assay [13] were 74% (active), 39% (active) and 12.2% (active), respectively. Further, the potentiation in assay [19] was 200% (active).

Take `O=C(O)c1ccc(Cl)cc1Nc1nc2cc(Cl)ccc2o1`: the outcome in assay [1], in assay [2], in assay [3], in assay [4], in [6] and in [7] was inactive. Moreover, the result in [8], in [9], in [10], in assay [11], in assay [12] and in assay [14] was inactive. The outcome in assay [15], in [16], in assay [17] and in [19] was inactive. Also, the inhibition in assay [5] is 98% (active); in assay [13] it was 9.42% (active). Also, the potentiation in assay [18] was 24.5% (active).

With `O=C(Nc1cccc(Cl)c1)N1CCN(C/C=C/c2ccccc2)CC1`, the result in assay [1], in assay [2], in [3], in [4], in [5] and in [6] was inactive. For the same compound, the outcome in [7], in assay [20], in assay [9], in assay [10], in assay [11] and in assay [12] was inactive. For the same compound, the result in [13], in assay [15] and in assay [16] was inactive. Further, the potentiation in [14] is 19.8% (active).

As for `CCSC1=N/C(=C\c2ccc(OC)cc2)C(=O)N1`, the outcome in assay [1], in assay [2], in assay [3], in assay [4], in assay [5] and in [6] was inactive. Besides, the outcome in [7], in assay [20], in assay [9], in assay [10], in assay [11] and in assay [12] was inactive. Moreover, the result in assay [13], in [14], in assay [15] and in [16] was inactive.

`Cc1cc(-c2ccc(C)c(S(=O)(=O)N3CCN(C(=O)c4ccco4)CC3)c2)on1`: the result in [1], in assay [2], in [3], in assay [5], in assay [6] and in assay [7] was inactive. For the same compound, the result in assay [20], in assay [9], in assay [10], in assay [11], in assay [12] and in [13] was inactive. Moreover, the result in [15] and in assay [16] was inactive. For the same compound, the potentiation in [4] was 46% (active); in [14], 54.2% (active).

As for `Cc1cc(OCc2cc(C(=O)NCCN3CCCCC3CO)no2)cc(C)c1Cl` (stereo unspecified), the outcome in assay [1], in assay [2], in [3], in [4], in assay [6] and in assay [7] was inactive. Moreover, the result in assay [8], in [9], in [10], in assay [11], in assay [12] and in assay [14] was inactive. For the same compound, the outcome in [15] and in [16] was inactive. Moreover, the inhibition in assay [5] was 93% (active); in assay [13], 21.5% (active).
